Test results from the supplement of paper PMC10849652.
Targets with a hit are over-represented here; the source holds about 8,800 in all. About 0.5% of all pairs of compound and target were hits. Unmarked numbers belong to inactive results.

How the values were obtained:
Experiment in all cases: log2 fold change, soluble protein after heating vs DMSO (PISA); higher = thermal stabilisation; K562 lysate, 10 uM; active = over 0.2 and 3.5 SD of the protein, either way, in both replicates (recomputed)
vemurafenib = compound: CCCS(=O)(=O)Nc1ccc(F)c(C(=O)c2c[nH]c3ncc(-c4ccc(Cl)cc4)cc23)c1F [vemurafenib]
How it was run: (§1)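 The values are log-two fold changes in thermal stability compared with solvent controls and come from duplicates. They were obtained by TMTpro 16plex LC-MS/MS, with channel sums equalised, on the supernatant after 21,000xg for 90 min. That supernatant came from crude K562 extract at 1 mg/mL protein treated with 10 μM compound for 30 min, heated for 3 min across 48°C-58°C, pooled and brought to 0.5% NP-40 at 4°C.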

[1] = compound: CCCS(=O)(=O)Nc1ccc(F)c(C(=O)c2c[nH]c3ncc(Cl)cc23)c1F
How it was run: as §1

barasertib = compound: CCN(CCCOc1ccc2c(Nc3cc(CC(=O)Nc4cccc(F)c4)[nH]n3)ncnc2c1)CCOP(=O)(O)O [barasertib]
How it was run: as §1

[2] = compound: CC[C@@H]1C(=O)N(C)c2cnc(Nc3ccc(C(=O)NC4CCN(C)CC4)cc3OC)nc2N1C1CCCC1
How it was run: as §1

volasertib = compound: CC[C@@H]1C(=O)N(C)c2cnc(Nc3ccc(C(=O)N[C@H]4CC[C@H](N5CCN(CC6CC6)CC5)CC4)cc3OC)nc2N1C(C)C [volasertib]
How it was run: as §1

[3] = compound: CCn1c(C(=O)N(C2CC2)C2CC2)cc2c3c(ncn3C)c(Nc3cc(C)n(C)n3)nc21
How it was run: as §1

[4] = compound: CCn1cc(-c2ccnc3[nH]c(-c4cccc(CN(C)C)c4)cc23)c(-c2ccc(NC(=O)N(C)C)cc2)n1
How it was run: as §1

[5] = compound: CN1CCC(CNc2ccc3ncc(-c4cccc(OC(F)(F)F)c4)n3n2)CC1
How it was run: as §1

saracatinib = compound: CN1CCN(CCOc2cc(OC3CCOCC3)c3c(Nc4c(Cl)ccc5c4OCO5)ncnc3c2)CC1 [saracatinib]
How it was run: as §1

sotrastaurin = compound: CN1CCN(c2nc(C3=C(c4c[nH]c5ccccc45)C(=O)NC3=O)c3ccccc3n2)CC1 [sotrastaurin]
How it was run: as §1

UniProt Q9P281, sequence (Q9P281 whole entry, looked up): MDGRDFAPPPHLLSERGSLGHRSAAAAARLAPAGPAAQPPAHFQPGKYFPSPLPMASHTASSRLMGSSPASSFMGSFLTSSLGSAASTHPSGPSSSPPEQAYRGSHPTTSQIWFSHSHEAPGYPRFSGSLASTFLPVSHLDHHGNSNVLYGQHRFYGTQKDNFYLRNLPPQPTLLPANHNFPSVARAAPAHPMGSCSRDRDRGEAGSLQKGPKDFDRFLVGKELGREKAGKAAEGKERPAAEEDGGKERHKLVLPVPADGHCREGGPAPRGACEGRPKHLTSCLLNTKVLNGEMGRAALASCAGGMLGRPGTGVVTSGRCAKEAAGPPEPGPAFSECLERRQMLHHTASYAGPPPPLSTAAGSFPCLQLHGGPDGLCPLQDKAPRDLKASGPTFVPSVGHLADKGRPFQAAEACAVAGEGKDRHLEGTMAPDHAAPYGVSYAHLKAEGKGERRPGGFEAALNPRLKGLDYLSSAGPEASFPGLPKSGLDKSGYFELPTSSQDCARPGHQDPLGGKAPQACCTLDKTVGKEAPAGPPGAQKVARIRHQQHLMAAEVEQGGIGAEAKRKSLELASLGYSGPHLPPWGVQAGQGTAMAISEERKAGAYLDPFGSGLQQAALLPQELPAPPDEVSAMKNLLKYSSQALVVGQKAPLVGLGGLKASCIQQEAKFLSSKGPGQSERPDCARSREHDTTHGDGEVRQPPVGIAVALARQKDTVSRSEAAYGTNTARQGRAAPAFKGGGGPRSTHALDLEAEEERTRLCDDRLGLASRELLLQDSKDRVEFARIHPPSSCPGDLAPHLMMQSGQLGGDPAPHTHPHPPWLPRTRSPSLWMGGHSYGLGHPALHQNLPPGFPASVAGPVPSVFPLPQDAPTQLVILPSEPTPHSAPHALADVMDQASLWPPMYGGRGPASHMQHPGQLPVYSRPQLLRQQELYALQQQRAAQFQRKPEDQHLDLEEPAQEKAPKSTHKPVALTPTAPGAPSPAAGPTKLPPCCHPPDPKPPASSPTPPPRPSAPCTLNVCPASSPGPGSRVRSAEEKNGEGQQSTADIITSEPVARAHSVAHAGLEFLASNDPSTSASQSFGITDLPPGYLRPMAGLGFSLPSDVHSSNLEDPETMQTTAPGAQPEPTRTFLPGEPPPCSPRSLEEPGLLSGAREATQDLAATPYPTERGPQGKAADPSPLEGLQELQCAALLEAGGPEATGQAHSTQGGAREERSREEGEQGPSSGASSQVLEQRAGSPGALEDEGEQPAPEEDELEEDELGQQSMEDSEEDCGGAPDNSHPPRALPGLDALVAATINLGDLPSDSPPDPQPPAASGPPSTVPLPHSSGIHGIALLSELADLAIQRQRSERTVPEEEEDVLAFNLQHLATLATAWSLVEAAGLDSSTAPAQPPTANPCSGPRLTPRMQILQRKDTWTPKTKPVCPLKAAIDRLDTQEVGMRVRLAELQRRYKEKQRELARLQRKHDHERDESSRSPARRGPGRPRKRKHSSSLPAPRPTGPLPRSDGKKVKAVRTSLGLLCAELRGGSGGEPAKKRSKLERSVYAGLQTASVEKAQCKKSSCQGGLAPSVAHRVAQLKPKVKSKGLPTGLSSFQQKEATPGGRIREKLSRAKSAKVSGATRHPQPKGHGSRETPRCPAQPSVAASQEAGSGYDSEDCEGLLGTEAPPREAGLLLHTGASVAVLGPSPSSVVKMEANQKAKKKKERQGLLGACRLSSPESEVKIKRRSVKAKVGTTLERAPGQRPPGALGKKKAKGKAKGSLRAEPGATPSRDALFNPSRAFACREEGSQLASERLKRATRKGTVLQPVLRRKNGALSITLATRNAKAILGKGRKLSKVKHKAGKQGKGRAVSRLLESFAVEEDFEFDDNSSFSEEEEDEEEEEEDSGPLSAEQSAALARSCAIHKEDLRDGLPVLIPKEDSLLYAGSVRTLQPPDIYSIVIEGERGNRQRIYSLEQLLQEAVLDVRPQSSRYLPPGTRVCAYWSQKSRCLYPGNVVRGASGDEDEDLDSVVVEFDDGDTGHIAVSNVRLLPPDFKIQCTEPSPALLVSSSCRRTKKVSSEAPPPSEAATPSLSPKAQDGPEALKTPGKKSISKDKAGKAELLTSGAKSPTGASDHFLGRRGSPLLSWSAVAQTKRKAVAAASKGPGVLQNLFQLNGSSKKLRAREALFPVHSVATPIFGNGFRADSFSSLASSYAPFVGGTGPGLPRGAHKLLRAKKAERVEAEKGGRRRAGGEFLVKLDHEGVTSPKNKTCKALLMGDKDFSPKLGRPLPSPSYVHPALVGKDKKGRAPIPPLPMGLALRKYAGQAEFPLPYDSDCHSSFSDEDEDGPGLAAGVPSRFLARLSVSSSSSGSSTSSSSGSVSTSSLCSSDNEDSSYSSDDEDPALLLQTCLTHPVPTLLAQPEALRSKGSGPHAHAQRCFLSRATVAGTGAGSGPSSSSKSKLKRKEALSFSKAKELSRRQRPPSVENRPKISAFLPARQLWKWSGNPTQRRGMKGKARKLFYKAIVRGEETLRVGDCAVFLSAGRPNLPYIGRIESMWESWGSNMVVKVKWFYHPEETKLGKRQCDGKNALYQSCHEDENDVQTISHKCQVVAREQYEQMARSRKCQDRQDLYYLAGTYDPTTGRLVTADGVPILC
UniProt P30304, sequence (P30304 whole entry, looked up): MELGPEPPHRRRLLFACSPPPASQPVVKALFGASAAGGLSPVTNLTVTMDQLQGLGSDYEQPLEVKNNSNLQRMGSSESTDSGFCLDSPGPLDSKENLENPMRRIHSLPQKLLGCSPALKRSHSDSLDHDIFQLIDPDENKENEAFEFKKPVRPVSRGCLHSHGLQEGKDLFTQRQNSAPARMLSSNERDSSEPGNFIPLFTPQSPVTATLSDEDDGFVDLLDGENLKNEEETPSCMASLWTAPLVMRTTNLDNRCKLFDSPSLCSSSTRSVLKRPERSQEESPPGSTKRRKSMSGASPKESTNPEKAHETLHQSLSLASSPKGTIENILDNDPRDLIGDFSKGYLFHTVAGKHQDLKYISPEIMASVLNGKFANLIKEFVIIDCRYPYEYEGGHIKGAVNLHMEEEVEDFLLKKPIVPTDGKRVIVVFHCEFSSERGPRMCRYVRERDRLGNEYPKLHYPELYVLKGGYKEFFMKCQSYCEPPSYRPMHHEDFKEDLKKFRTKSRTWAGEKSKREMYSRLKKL
UniProt Q8IWZ6, sequence (Q8IWZ6 whole entry, looked up): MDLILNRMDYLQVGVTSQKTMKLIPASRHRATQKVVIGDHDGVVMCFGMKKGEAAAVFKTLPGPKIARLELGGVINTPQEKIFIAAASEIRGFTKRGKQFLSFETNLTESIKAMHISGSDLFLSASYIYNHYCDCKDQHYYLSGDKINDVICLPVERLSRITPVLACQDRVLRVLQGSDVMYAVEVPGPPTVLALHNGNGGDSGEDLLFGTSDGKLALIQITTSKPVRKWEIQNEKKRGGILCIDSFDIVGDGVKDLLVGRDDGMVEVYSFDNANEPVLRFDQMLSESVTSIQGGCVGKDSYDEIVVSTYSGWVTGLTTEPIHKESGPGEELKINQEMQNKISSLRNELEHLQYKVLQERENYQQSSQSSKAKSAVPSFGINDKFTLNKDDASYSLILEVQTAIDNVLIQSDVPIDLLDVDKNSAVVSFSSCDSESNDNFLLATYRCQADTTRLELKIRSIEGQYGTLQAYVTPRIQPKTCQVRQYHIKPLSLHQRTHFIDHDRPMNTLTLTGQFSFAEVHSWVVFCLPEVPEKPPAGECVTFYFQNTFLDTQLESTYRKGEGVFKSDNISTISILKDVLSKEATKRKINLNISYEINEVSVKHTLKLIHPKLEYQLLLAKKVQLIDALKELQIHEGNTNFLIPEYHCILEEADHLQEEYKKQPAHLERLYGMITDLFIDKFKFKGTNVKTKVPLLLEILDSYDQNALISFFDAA
UniProt Q8IYX8, sequence (Q8IYX8 whole entry, looked up): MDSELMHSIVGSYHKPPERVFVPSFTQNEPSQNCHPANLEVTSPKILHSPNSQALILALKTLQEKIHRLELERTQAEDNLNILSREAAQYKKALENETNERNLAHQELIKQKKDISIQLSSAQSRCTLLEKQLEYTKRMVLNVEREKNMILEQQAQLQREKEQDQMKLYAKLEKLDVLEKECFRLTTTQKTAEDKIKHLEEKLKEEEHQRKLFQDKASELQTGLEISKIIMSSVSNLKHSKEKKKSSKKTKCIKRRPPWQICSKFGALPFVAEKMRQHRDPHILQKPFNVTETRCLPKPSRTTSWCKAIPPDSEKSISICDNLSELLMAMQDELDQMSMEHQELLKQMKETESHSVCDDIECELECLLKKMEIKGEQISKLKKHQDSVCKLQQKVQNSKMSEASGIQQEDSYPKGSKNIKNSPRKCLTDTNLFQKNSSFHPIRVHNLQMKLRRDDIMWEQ
UniProt Q96L58, sequence (Q96L58 whole entry, looked up): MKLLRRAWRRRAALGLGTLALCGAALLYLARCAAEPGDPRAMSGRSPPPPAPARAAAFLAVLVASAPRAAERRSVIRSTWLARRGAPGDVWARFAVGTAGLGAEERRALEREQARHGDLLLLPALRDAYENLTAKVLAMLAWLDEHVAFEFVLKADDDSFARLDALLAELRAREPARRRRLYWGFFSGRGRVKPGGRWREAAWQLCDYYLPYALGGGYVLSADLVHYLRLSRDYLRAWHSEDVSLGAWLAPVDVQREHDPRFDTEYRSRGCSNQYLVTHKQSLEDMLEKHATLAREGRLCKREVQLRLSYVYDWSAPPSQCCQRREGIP
UniProt P13994, sequence (P13994 whole entry, looked up): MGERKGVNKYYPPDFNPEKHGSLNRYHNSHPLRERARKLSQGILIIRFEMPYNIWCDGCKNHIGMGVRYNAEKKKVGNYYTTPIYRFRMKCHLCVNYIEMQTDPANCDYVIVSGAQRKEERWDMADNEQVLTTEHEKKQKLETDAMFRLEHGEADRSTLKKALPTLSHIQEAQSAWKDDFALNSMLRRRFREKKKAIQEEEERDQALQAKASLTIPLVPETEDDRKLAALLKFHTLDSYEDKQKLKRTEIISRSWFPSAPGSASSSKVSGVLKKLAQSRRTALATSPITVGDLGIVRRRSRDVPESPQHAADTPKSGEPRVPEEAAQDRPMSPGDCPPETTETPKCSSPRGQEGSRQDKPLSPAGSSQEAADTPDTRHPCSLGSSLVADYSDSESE

| Target | log2 fold change (vemurafenib) | log2 fold change [1] | log2 fold change (barasertib) | log2 fold change [2] | log2 fold change (volasertib) | log2 fold change [3] | log2 fold change [4] | log2 fold change [5] | log2 fold change (saracatinib) | log2 fold change (sotrastaurin) |
| --- | --- | --- | --- | --- | --- | --- | --- | --- | --- | --- |
| BCR (UniProt P11274) | 0.012 | 0.043 | -0.021 | -0.062 | -0.056 | 0.015 | -0.112 | -0.029 | 0.024 | -0.018 |
| CAMKK2 (UniProt Q96RR4) | -0.07 | -0.026 | 0.003 | 0.176 | 0.075 | 0.057 | 0.003 | 0.002 | -0.017 | 0.069 |
| BPHL (UniProt Q86WA6) | -0.13 | 0.013 | 0.058 | 0.015 | 0 | 0.069 | 0.063 | 0 | -0.058 | 0.084 |
| BRD3 (UniProt Q15059) | -0.046 | 0.038 | -0.087 | 0.451 (active) | 0.263 | – | -0.143 | 0.188 | 0.008 | -0.082 |
| CDK5 (UniProt Q00535) | -0.021 | 0.022 | – | -0.08 | -0.079 | 0.008 | -0.055 | 0.071 | -0.008 | 0.175 |
| BAHCC1 (UniProt Q9P281) | 0.11 | 0.004 | – | -0.247 | 0 | – | 0.415 | 0.219 | 0.025 | 0.127 |
| CDC25A (UniProt P30304) | – | 0.038 | – | – | -0.053 | 0.033 | – | – | -0.022 | 0.092 |
| CHD9 (UniProt Q3L8U1) | -0.028 | – | – | – | – | -0.139 | 1.88 (active) | -0.122 | 0.114 | 0.17 |
| CDC14A isoform 2 (UniProt Q9UNH5) | – | -0.271 | – | – | 0.085 | 0.101 | – | – | – | 0.058 |
| CEP295 isoform 3 (UniProt Q9C0D2) | – | -0.058 | -0.039 | 0.052 | 0.043 | -0.028 | -0.387 | 0.001 | – | 0.005 |
| BNIP3 (UniProt Q12983) | – | 0.035 | -0.037 | 0.069 | 0.116 | -0.023 | -0.307 | 0.149 | 0.118 | 0.03 |
| C15orf39 (UniProt Q6ZRI6) | – | – | -0.012 | -0.047 | – | -0.008 | 0.08 | 0.132 | 0.025 | 0.042 |
| CENPV (UniProt Q7Z7K6) | -0.104 | – | 0 | -0.033 | – | 0.19 | 0.264 | -0.004 | – | 0.007 |
| CDK17 isoform 2 (UniProt Q00537) | -0.115 | – | 0.011 | -0.078 | – | -0.007 | 0.091 | -0.299 | -0.017 | 0.03 |
| C3AR1 (UniProt Q16581) | – | – | -0.172 | – | – | – | -0.664 (active) | -0.286 | – | -0.004 |
| CHD4, A0A2R8Y521 | – | -0.315 | – | -0.053 | 0.103 | -0.342 | – | – | 0.149 | – |
| CASP7 isoform 3 (UniProt P55210) | – | -0.117 | 0.059 | -0.148 | -0.049 | -0.119 | – | – | 0.056 | -0.091 |
| BCORL1 isoform 3 (UniProt Q5H9F3) | 0.123 | – | – | -0.033 | – | -0.018 | -0.546 | 0.344 | -0.082 | -0.099 |
| BMT2 (UniProt Q1RMZ1) | – | – | – | – | – | – | 0.004 | 0.096 | – | – |
| CDK5RAP1 (UniProt Q96SZ6) | -0.03 | – | 0.025 | 0.059 | – | 0.035 | 0.023 | 0.026 | 0.026 | -0.037 |
| CASC1 (UniProt Q6TDU7) | – | – | 1.04 | – | – | -0.217 | 0.034 | 0.006 | – | – |
| CDK11A (UniProt Q9UQ88) | – | -0.019 | 0.029 | – | -0.135 | 0.047 | 0.127 | -0.099 | -0.069 | -0.026 |
| CCAR2 (UniProt G3V119) | – | 0.087 | – | – | -0.074 | – | – | – | – | – |

| Target | log2 fold change (vemurafenib) | log2 fold change [1] | log2 fold change (barasertib) | log2 fold change [2] | log2 fold change (volasertib) | log2 fold change [3] | log2 fold change [4] | log2 fold change [5] | log2 fold change (saracatinib) | log2 fold change (sotrastaurin) |
| --- | --- | --- | --- | --- | --- | --- | --- | --- | --- | --- |
| CEP152 (UniProt O94986) | 0.031 | – | 0.106 | 0.25 | – | 0.008 | -0.009 | 0.272 | 0.051 | -0.039 |
| CDCA8 (UniProt Q53HL2) | 0.025 | – | 0.106 | 0.051 | – | – | 0.677 (active) | -0.034 | 0.171 | – |
| BUD13 (UniProt Q9BRD0) | – | – | 0.092 | -0.07 | – | -0.037 | 0.076 | -0.064 | 0.096 | 0.025 |
| ATG10 (UniProt Q9H0Y0) | 0.026 | – | 0.092 | 0.016 | – | 0.012 | -0.021 | 0.01 | -0.021 | 0.038 |
| CCND3 (UniProt P30281) | – | – | 0.014 | -0.056 | – | -0.112 | -0.116 | 0.075 | 0.086 | 0.016 |
| ATPSCKMT (UniProt Q6P4H8) | – | – | -0.019 | 0.171 | – | 0.077 | – | – | 0.053 | -0.007 |
| CEP57L1 (UniProt Q8IYX8) | – | – | -0.06 | 0.227 | – | 0.044 | -0.028 | -0.066 | -0.065 | -0.007 |
| CAD (UniProt H7BZB3) | -0.063 | – | – | 0.144 | – | – | -0.02 | -0.027 | – | – |
| BBS7 (UniProt Q8IWZ6) | 0.375 | – | – | -0.082 | – | 0.026 | -0.255 | 0.067 | 0.217 | 0.044 |
| C6orf120 (UniProt Q7Z4R8) | – | -0.127 | 0.096 | – | 0.051 | – | -0.005 | 0.049 | 0.004 | – |
| BICRA (UniProt Q9NZM4) | – | 0.055 | 0.165 | – | 0.036 | -0.233 | -0.133 | -0.048 | 0.02 | 0 |
| CDAN1 (UniProt H3BPZ6) | – | – | – | – | – | – | – | – | – | 0.175 |
| CCP110 (UniProt O43303) | -0.202 | – | 0.07 | -0.141 | – | -0.022 | – | – | -0.06 | 0.005 |
| ATG4D (UniProt Q86TL0) | – | – | -0.074 | 0.055 | – | 0.116 | – | – | -0.188 | 0.058 |
| CCDC130 (UniProt P13994) | – | – | 0.045 | 0.036 | – | -0.027 | – | – | – | 0.147 |
| ATE1 (UniProt O95260) | – | 0.061 | -0.051 | – | 0.002 | – | 0.082 | 0.003 | – | 0.021 |
| CARHSP1 (UniProt H3BNU9) | – | 0.032 | 0.246 | – | -0.161 | – | 0.16 | -0.522 | – | – |
| CAPNS1 (UniProt U3KPR7) | – | -0.125 | 0.424 | – | -0.01 | – | – | – | – | – |
| C8orf88 (UniProt P0DMB2) | – | – | -0.053 | – | – | 0.027 | 0.084 | 0.011 | 0.051 | -0.015 |
| ATXN2 (UniProt F8WB06) | – | – | – | – | – | – | – | – | -0.088 | – |
| C9orf72 (UniProt Q96LT7) | – | -0.03 | -0.091 | 0.034 | 0.088 | 0.022 | -0.065 | -0.015 | 0.082 | 0.011 |
| B3GALT6 (UniProt Q96L58) | – | – | 0.002 | – | – | 0.115 | – | – | -0.172 | 0.067 |
| BRAF, A0A2R8Y8E0 | 1.34 | – | – | -0.287 | – | – | – | – | – | – |
